Bioassay records as filed in PubChem BioAssay.
MARV entry inh: inhibitors of Marburg virus binding or cell entry. 300,000 compounds, 1.8% hits. Potency, µM (highest dose often 37.8 µM), for inactives: top-dose activity change, negative = inhibition, actives largely listed as inhibitors. Marburg virus pseudotyped entry inhibition, cell reporter; calls by dose curve; tested in HEK293 cells; also: potency is read from the fitted curve at half-maximal effect
Pf growth 48h: inhibits P. falciparum growth in the first generation, 48 h; P. falciparum luciferase growth in erythrocytes, 48 h; AID 504832; 310,000 compounds, 5.9% hits; Potency, µM (titrated, usually from 28.7 µM), without a hit: at the highest dose activity change, negative = inhibition, hits mostly inhibitors; also: potency is read from the fitted curve at half-maximal effect
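Read-out is firefly luciferase luminescence from an integrated reporter in P. falciparum, so falling signal marks reduced parasite growth. Infected erythrocytes were at 2% hematocrit and 0.1% parasitemia (final) in Albumax-supplemented RPMI 1640.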
HCV inh: inhibitors of hepatitis C virus infection. Potency, µM (top dose mostly 41.8 µM), without a hit: top-dose activity change, negative = inhibition, actives largely listed as inhibitors. 340,000 compounds, 3.4% hits. Huh7.5.1 HCVcc-Cre infection, luciferase reporter, 44 h; also: potency is read from the fitted curve at half-maximal effect
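Infectious HCVcc-Cre (~0.5 moi) was added to cells just after compound, with cells seeded 4 h earlier at 1,000 per well. Luciferase activity after 44 h culture reported infection; substrate was incubated 15 min at room temperature before reading.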
Pf growth 96h: P. falciparum growth inhibition at 96 hours | P. falciparum luciferase reporter growth, 96 h | Potency, µM (doses to about 28.7 µM), inactives show at the highest dose activity change, negative = inhibition, usual class: inhibitors | 320,000 compounds, 6.9% hits | AID 504834; also: potency is read from the fitted curve at half-maximal effect
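Parasite growth measured via integrated firefly luciferase reporter in P. falciparum. Infected erythrocytes at 2% hematocrit, 0.05% parasitemia final were treated 96 hours at 37 C under 5% CO2, and luminescence was read.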
HCMV inh: blocks human cytomegalovirus replication | HFF cells, HCMV-luciferase reporter, 72 h; hits give low values | activity change, negative = inhibition, % at 57.5 µM | 410,000 compounds, 4.5% hits; in the data active = activity change below about -60%; inconclusive = no clear call, values can overlap the other calls; inactive = above about -39%
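Inhibition of viral replication was scored as loss of reporter luminescence in HFFs infected with HCMV-luciferase (MOI 1 PFU/cell) for 72 h; compounds tested at 2 doses, normalized to buffer and Salinomycin controls.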
Lassa entry inh: blocks Lassa virus binding to or entry into cells; 300,000 compounds, 1.2% hits; Lassa virus pseudotype entry inhibition, cell reporter; Potency, µM (series often up to 37.9 µM), for inactives: at the highest dose activity change, negative = inhibition, hits mostly inhibitors; calls by dose curve; tested in HEK293 cells; also: potency is read from the fitted curve at half-maximal effect; nearly all actives have a fitted effect of over 50% in size
Numbers without * were called inactive; ? = inconclusive; · = no result shown; [ ] = dose if it differs, or a comment. Hits are enriched below; roughly 14% of the tested compounds scored in any of these assays. Unless noted, calls follow the shape of the dose curve; as a rule, active = well fitted inhibition curve with a large enough effect; inconclusive = small, poorly fitted or top-dose-only effect, or another doubt; inactive = no such curve, though single readings can be large or run the other way. % is scaled to controls: 0 for no effect and ±100 for the full control effect.

SMILES | MARV entry inh | Pf growth 48h | HCV inh | Pf growth 96h | HCMV inh | Lassa entry inh
c1cc(-c2cccs2)nc(-c2cccs2)c1 | 12%[46.1 µM] | 24% | 15% | 13% | -24 | ?
CCn1c2ccccc2c2nc3cc(OC)c(OC)cc3nc21 | ? | 30% | ? | 3.3µM* | 16 | -23%
COC(=O)C1(O)CC(c2ccccc2)C(C(=O)c2ccccc2)N1c1ccc(Br)cc1 (configuration not stated) | · | · | · | · | -14 | ·
CCCCN1Cc2cc(C(=O)c3cc(OC)ccc3O)cnc2NC1=O | 4% | ? | 0% | 9.3µM* | 20 | 22%
CCCNS(=O)(=O)c1cc(-c2nn3c(C)nnc3c3ccccc23)ccc1C | ? | · | · | · | -19 | ?
COC(=O)CCCC(=O)N1CCCC(C(=O)c2ccc(OC)cc2C)C1 (configuration not stated) | · | 4% | 2% | 15µM* | -17 | ·
CC1=C(C(=O)OCC2CCCO2)C(c2ccccc2)C2=C(CCCC2=O)N1 (configuration not stated) | -6%[46.1 µM] | 18% | 1% | ? | -23 | 19%[46.1 µM]
Cc1ccc(Cl)cc1NC(=O)N1CCC2(CC1)Oc1ccccc1C(=O)N2Cc1ccccc1F | -2%[46.1 µM] | · | · | · | 15 | ·
CCN(CC)C(=O)Cn1cc(S(=O)(=O)CC(=O)Nc2cccc(NC(C)=O)c2)c2ccccc21 | · | · | · | · | -23 | ·
OCC1OC(n2cnc3c(NCc4ccco4)ncnc32)C(O)C1O (configuration not stated) | ? | · | ? | · | -81* | 4.5µM*
Cc1ccccc1-n1ncc2c1CC(C)(C)CC2NC(=O)c1snnc1C (configuration not stated) | · | ? | -26% | 5.9µM* | -23 | ·
CCC(CC)C(=O)N(C)c1c(C)nc2c(OCc3ccc(Cl)cc3)cccn12 | · | · | · | · | 14 | ·
N=C1S/C(=C\c2cccc3ccccc23)C(=O)N1c1ccc(F)cc1 | ? | 12µM* | ? | -12% | -71* | 8.9µM*
CCOC(=O)c1c(NC(=O)CN2CCN(S(=O)(=O)c3cc(Cl)ccc3Cl)CC2)sc(C(=O)N(C)C)c1C | · | · | 11µM* | · | -90* | ·
CCOc1ccc(C(=O)Nc2ncn[nH]2)cc1 | · | 19% | 15% | 2.1µM* | 25 | ·
CCCCC1=CC2=CC(=O)C(C)(OC(=O)CC)C(=O)C2=CN1C1CCCCC1 (configuration not stated) | · | ? | 4% | 9.3µM* | -3 | ·
COc1cccc(-n2c(-c3cccc(F)c3)nc3c(cnn3-c3ccc(C)cc3)c2=O)c1 | ? | · | · | · | -28 | -2%[46.1 µM]
O=C(CC1C[C@H](C(=O)N2CCOCC2)[C@@]2(CCC3CCCC3)c3[nH]c4ccccc4c3CCN2C1=O)NCCCn1ccnc1 (some centres not stated) | · | · | 3% | · | -17 | ·
c1ccc2c(c1)nnn2Cn1nnc2ccccc21 | · | · | · | · | -63* | ·
Cc1csc2c(SCC(=O)NNC(=O)C(Cl)Cl)ncnc12 | · | 3.3µM* | -1% | ? | -23 | ·
O=C(O)CC1c2ccccc2CCN1S(=O)(=O)c1ccccc1 (configuration not stated) | 7%[46.1 µM] | · | 16% | · | -23 | 9%
Cc1cc(C(=O)N2CCC2(C)C(=O)NCC(C)(C)C)nn1C (configuration not stated) | · | · | · | · | -8 | ·
COC(CNC(=O)c1cn(C)c2ccc(S(=O)(=O)N3CCOCC3)cc2c1=O)OC | · | -5% | 16% | 9.3µM* | 1 | ·
CC(Sc1ccccc1)C(=O)NCC1COc2ccccc2O1 (configuration not stated) | 17% | 1% | -2% | 28% | -16 | -12%
CCn1c(-c2c[nH]c3ccccc23)n[nH]c1=S | 2% | 20% | 9% | · | 2 | 2%
SMILES | MARV entry inh | Pf growth 48h | HCV inh | Pf growth 96h | HCMV inh | Lassa entry inh
COc1c(C)cccc1C(=O)Nc1ccc(N2CCN(C(=O)c3ccccc3C)CC2)cc1 | ? | ? | 7.9µM* | -15% | -36 | ?
Cc1sc(=NC(=O)c2ccco2)n(C)c1-c1ccc(Cl)cc1 | 4% | ? | ? | 10µM* | 21 | -8%
CC1=C(C(=O)OCC2CCCO2)C(c2cccc(O)c2)NC(=O)N1 (configuration not stated) | 12% | 14% | 18% | 34% | 0 | -16%
OC(CNCC1CCCO1)Cn1c2ccc(Cl)cc2c2cc(Cl)ccc21 (configuration not stated) | ? | 0.37µM* | ? | 29% | 61 | ?
COc1cc(-c2ccccc2)nc(N)n1 | ? | · | 3% | 3.3µM* | 71 | 12µM*
COc1ccc(-c2c(-c3cc(OC)cc(OC)c3)n(C)c3ccc(-c4cnc(N)nc4)cc23)cc1 | · | · | -14% | · | -9 | ·
C=CCOc1c(CNc2ccc(C(=O)O)cc2)cccc1OCC | 10% | 47% | 19% | 42% | 122 | 2%
COc1ccc(CCNC(=O)C(=O)NCC2OCCN2S(=O)(=O)c2ccc(Cl)cc2)cc1OC (configuration not stated) | · | ? | 8.9µM* | 30% | -33 | ·
COc1cc2[nH]c(=O)n(Cc3ccc(C(=O)N4CCN(c5cccc(C)c5C)CC4)cc3)c(=O)c2cc1OC | 12%[46.1 µM] | · | · | · | -108* | -2%[46.1 µM]
COc1ccccc1-c1c(C(F)(F)F)oc2cc(OCC(=O)Nc3ccccc3C(F)(F)F)ccc2c1=O | -9% | ? | 0% | 5.2µM* | -7 | 0%
CCOC(=O)c1nnn(CC(=O)Nc2cc(C)cc(C)c2)c1C(=O)OCC | 6%[46.1 µM] | · | · | · | 12 | ?
CC1(Cc2ccc(F)cc2)C(=O)Nc2ccc(-c3cccnc3)cc21 (configuration not stated) | · | · | · | · | -64* | ·
O=C(c1ccc2c(c1)OCO2)N1CCC2(CC1)Oc1ccc(Cl)cc1C(=O)C21CC(c2ccccc2)=NO1 (configuration not stated) | · | 12µM* | -12% | 13µM* | ? | ·
CCn1c(=O)c(CCC(=O)N2CCN(c3ccccn3)CC2)c(C)c2c(C)nn(-c3ccccc3)c21 | · | ? | 15% | ? | 11 | ·
Cc1cc(C)c(NC(=O)Cn2nnc(C(=O)NCc3ccc4c(c3)OCO4)c2N)c(C)c1 | · | 20% | 11% | 15µM* | · | ·
COC(=O)[C@@]1(Cc2ccc(OC)cc2)[C@@H]2[C@@H](CC(=O)[C@H]2CC(=O)C(=O)N(C)C)CN1C(=O)c1ccccc1 | -7% | ? | 9% | ? | -6 | 0%
CCn1c2ccccc2c2cc(NC(=O)COc3ccccc3)ccc21 | 1% | 12% | ? | ? | -40 | -18%
CCC[C@H](CCC(=O)Nc1ccc(C(=O)OCC)cc1)C(=O)O | -6% | · | · | · | · | ·
Cc1cccc(S(=O)(=O)NC(=O)C2(C)CCN2C(=O)c2c(C)noc2C)c1 (configuration not stated) | · | · | · | · | -7 | ·
N#C/C(=C\c1ccc[nH]1)C(=O)NC1CC1 | 5% | 3% | -4% | · | 25 | 10%
